Activity calls are given as the source filed them. How the source made its calls: active means hit-call score of the fitted dose curve at least 0.9, where 1 is the maximum; inactive means score below 0.9.
Legend:
[1] = read-out: Vascular endothelial growth factor receptor 2 (Homo sapiens) (UniProt P35968); assay: BSK_4H_VEGFRII: BioMAP Diversity Plus: 4H Assay for Vascular endothelial growth factor receptor 2 (VEGFR2) Biomarker Activity (AID 2283031); conditions: primary human endothelial cells (HUVEC); actives raise or lower the signal;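 on AC50: cell-surface VEGFR2 protein level quantified by ELISA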
How it was run: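 ELISA read-out of VEGFRII in primary human umbilical vein endothelium, taken 24 h after chemical treatment. Responses are expressed relative to DMSO, with bidirectional fitting.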

[2] = read-out: Human Leukocyte Antigen - DR isotype (HLADR), HLA-DRA (gene 3122); assay: BSK_BE3C_HLADR: BioMAP Diversity Plus: BE3C Assay for Human Leukocyte Antigen - DR isotype (HLADR) Biomarker Activity (AID 2283032); conditions: primary human bronchial epithelial cells; actives raise or lower the signal
How it was run: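 Human primary bronchial epithelial cells in the BE3C system were exposed to chemicals for 24 h, after which HLA-DR levels were quantified by ELISA. Activity was fitted bidirectionally, gain or loss of signal, against DMSO as negative control and baseline.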

[3] = read-out: Vascular cell adhesion molecule 1 (VCAM1), VCAM1 (gene 7412); assay: BSK_4H_VCAM1: BioMAP Diversity Plus: 4H Assay for Vascular cell adhesion molecule 1 (VCAM1) Biomarker Activity (AID 2283033); conditions: primary human endothelial cells (HUVEC); actives raise or lower the signal
How it was run: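 Primary human umbilical vein endothelial cells were exposed to chemicals for 24 h, after which VCAM-1 was quantified by ELISA. Responses were fitted bidirectionally against DMSO as negative control and activity baseline.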

[4] = read-out: Interferon-gamma inducible Protein 10 (IP10), CXCL10 (gene 3627); assay: BSK_BE3C_IP10: BioMAP Diversity Plus: BE3C Assay for Interferon-gamma inducible Protein 10 (IP10) Biomarker Activity (AID 2283034); conditions: primary human bronchial epithelial cells; actives raise or lower the signal
How it was run: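 Human primary bronchial epithelial cells were exposed to chemicals for 24 hours, after which IP-10 levels were measured by ELISA. Data were fitted bidirectionally against DMSO, which served as the negative control and activity baseline.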

[5] = read-out: Monokine induced gamma interferon (MIG), CXCL9 (gene 4283); assay: BSK_BE3C_MIG: BioMAP Diversity Plus: BE3C Assay for Monokine induced gamma interferon (MIG) Biomarker Activity (AID 2283035); conditions: primary human bronchial epithelial cells; actives raise or lower the signal;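 further: MIG protein measured by ELISA in BE3C cultures after 24 h of dosing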
How it was run: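 MIG level was determined by ELISA after 24 h chemical treatment of primary human bronchial epithelial cells. Values were fitted bidirectionally with DMSO as the negative control and activity baseline.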

[6] = read-out: Transforming growth factor beta 1 (TGFb1), TGFB1 (gene 7040); assay: BSK_BE3C_TGFb1: BioMAP Diversity Plus: BE3C Assay for Transforming growth factor beta 1 (TGFb1) Biomarker Activity (AID 2283036); conditions: primary human bronchial epithelial cells; actives raise or lower the signal
How it was run: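 Human primary bronchial epithelial cells (BE3C system) were dosed with chemical and TGF-b1 levels measured by ELISA at 24 h. Activity was fitted bidirectionally relative to DMSO negative control as baseline.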

[7] = read-out: Plasminogen activator inhibitor-1 (PAI1), SERPINE1 (gene 5054); assay: BSK_BE3C_PAI1: BioMAP Diversity Plus: BE3C Assay for Plasminogen activator inhibitor-1 (PAI1) Biomarker Activity (AID 2283037); conditions: primary human bronchial epithelial cells; actives raise or lower the signal
How it was run: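 Human primary bronchial epithelial cells were exposed to chemical for 24 h, then PAI-1 was quantified by ELISA. Activity was fitted bidirectionally relative to the DMSO negative control baseline.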

[8] = read-out: urokinase plasminogen activator (uPA), PLAU (gene 5328); assay: BSK_BE3C_uPA: BioMAP Diversity Plus: BE3C Assay for urokinase plasminogen activator (uPA) Biomarker Activity (AID 2283038); conditions: primary human bronchial epithelial cells; actives raise or lower the signal
How it was run: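 Bronchial epithelial cells (human, primary); chemical 24 h; uPA by ELISA; bidirectional fit vs DMSO. SRB (0.1%, after 10% TCA fixation, 560 nm) in parallel cultures for cytotoxicity.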

[9] = read-out: Interleukin-6 (IL6), IL6 (gene 3569); assay: BSK_CASM3C_IL6: BioMAP Diversity Plus: CASM3C Assay for Interleukin-6 (IL6) Biomarker Activity for (AID 2283040); conditions: primary human coronary artery smooth muscle cells; actives raise or lower the signal
[10] = read-out: Interleukin-8 (IL8), CXCL8 (gene 3576); assay: BSK_CASM3C_IL8: BioMAP Diversity Plus: CASM3C Assay for Interleukin-8 (IL8) Biomarker Activity (AID 2283042); conditions: primary human coronary artery smooth muscle cells; actives raise or lower the signal;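 further: IL-8 protein level quantified by ELISA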
[11] = read-out: Human Leukocyte Antigen - DR isotype (HLADR), HLA-DRA (gene 3122); assay: BSK_CASM3C_HLADR: BioMAP Diversity Plus: CASM3C Assay for Human Leukocyte Antigen - DR isotype (HLADR) Biomarker Activity (AID 2283043); conditions: primary human coronary artery smooth muscle cells; actives raise or lower the signal;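 further: cell-surface HLA-DR protein level quantified by ELISA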
[12] = read-out: Macrophage colony-stimulating factor (MCSF), CSF1 (gene 1435); assay: BSK_CASM3C_MCSF: BioMAP Diversity Plus: CASM3C Assay for Macrophage colony-stimulating factor (MCSF) Biomarker Activity (AID 2283044); conditions: primary human coronary artery smooth muscle cells; actives raise or lower the signal;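 further: M-CSF protein amount quantified by ELISA after 24 h exposure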
[13] = read-out: Low-density lipoprotein receptor (LDLR), LDLR (gene 3949); assay: BSK_CASM3C_LDLR: BioMAP Diversity Plus: CASM3C Assay for Low-density lipoprotein receptor (LDLR) Biomarker Activity (AID 2283045); conditions: primary human coronary artery smooth muscle cells; actives raise or lower the signal;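 further: LDLR protein level on the cell surface quantified by ELISA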
[14] = read-out: Monocyte Chemoattractant Protein-1 (MCP1), CCL2 (gene 6347); assay: BSK_CASM3C_MCP1: BioMAP Diversity Plus: CASM3C Assay for Monocyte Chemoattractant Protein-1 (MCP1) Biomarker Activity (AID 2283046); conditions: primary human coronary artery smooth muscle cells; actives raise or lower the signal;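 further: MCP-1 level quantified by ELISA 24 h after dosing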
[15] = BSK_CASM3C_Proliferation: Cell Proliferation Assessment in the BioMAP Diversity Plus: CASM3C Assay (AID 2283047); conditions: primary human coronary artery smooth muscle cells;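 further: sulforhodamine B total protein stain as relative cell number at 560 nm; sub-confluent cells exposed 48 h before staining; fitted both ways against DMSO so gain or loss of cell number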
[16] = read-out: Monokine induced gamma interferon (MIG), CXCL9 (gene 4283); assay: BSK_CASM3C_MIG: BioMAP Diversity Plus: CASM3C Assay for Monokine induced gamma interferon (MIG) Biomarker Activity (AID 2283048); conditions: primary human coronary artery smooth muscle cells; actives raise or lower the signal;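 further: MIG protein level measured by ELISA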
[17] = read-out: serum amyloid A (SAA), SAA1 (gene 6288); assay: BSK_CASM3C_SAA: BioMAP Diversity Plus: CASM3C Assay for serum amyloid A (SAA) Biomarker Activity (AID 2283049); conditions: primary human coronary artery smooth muscle cells; actives raise or lower the signal;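 further: SAA protein level quantified by ELISA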
[18] = BSK_CASM3C_SRB: Viability Assessment in the BioMAP Diversity Plus: CASM3C Assay (AID 2283050); conditions: primary human coronary artery smooth muscle cells;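 further: total protein by SRB staining as cytotoxicity measure in parallel cultures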
[19] = read-out: Tissue plasminogen activator (tPA), PLAT (gene 5327); assay: BSK_BE3C_tPA: BioMAP Diversity Plus: BE3C Assay for Tissue plasminogen activator (tPA) Biomarker Activity (AID 2283041); conditions: primary human bronchial epithelial cells; actives raise or lower the signal
How it was run: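 Human primary bronchial epithelial cells were dosed with chemical and tPA biomarker levels measured by ELISA 24 hours later. Activity was fitted bidirectionally against DMSO as negative control and baseline.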

[20] = read-out: Urokinase-type plasminogen activator receptor (uPAR), PLAUR (gene 5329); assay: BSK_BE3C_uPAR: BioMAP Diversity Plus: BE3C Assay for Urokinase-type plasminogen activator receptor (uPAR) Biomarker Activity (AID 2283039); conditions: primary human bronchial epithelial cells; actives raise or lower the signal
How it was run: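 Primary human bronchial epithelial cells were dosed with chemical and harvested 24 h later; uPAR was quantified by ELISA. Activity was fitted bidirectionally against DMSO as negative control and baseline.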

Measured: AC50

Nc1cc([N+](=O)[O-])ccc1Cl
not listed: [19] | [20]
inactive: all other assays above

BrC1CCC(Br)C(Br)CCC(Br)C(Br)CCC1Br (centres undefined)
active: [1] 2.62 µM | [2] 1.49 µM | [3] 2.95 µM | [4] 1.55 µM | [15] 0.11 µM
not listed: [19] | [20]
inactive: all other assays above

CC(C)c1ccc(C(C)C)cc1
inactive: [5] | [6] | [7] | [8] | [10] | [13] | [17]
active: [1] 33.3 µM | [2] 30.8 µM | [3] 35.1 µM | [4] 30.9 µM | [9] 20 µM | [19] 23.3 µM | [11] 25.9 µM | [12] 32.4 µM | [14] 32.4 µM | [15] 31.4 µM | [16] 31.3 µM | [18] 30.6 µM

COC(=O)c1ccc(C)cc1
not listed: [19] | [20]
inactive: all other assays above

O=C=NC1CCC(CC2CCC(N=C=O)CC2)CC1 (centres undefined)
active: [13] 0.0156 µM | [15] 0.0151 µM
not listed: [19]
inactive: all other assays above

O=C1CCCCCCCCCCCCCCO1
inactive: [1] | [5]
active: [2] 20 µM | [3] 27.4 µM | [4] 12.6 µM | [6] 14.6 µM | [7] 20 µM | [8] 32.7 µM | [20] 20 µM | [9] 31.6 µM | [10] 36.8 µM | [11] 28.4 µM | [12] 29 µM | [13] 30 µM | [14] 31 µM | [15] 20 µM | [16] 32.6 µM | [17] 29.8 µM | [18] 30.9 µM

CC1COc2ccccc2N1C(=O)C(Cl)Cl (centres undefined)
inactive: [1] | [5] | [6] | [10] | [13] | [14] | [16] | [17]
active: [2] 7.78 µM | [3] 8.19 µM | [4] 12.2 µM | [7] 3.97 µM | [8] 0.016 µM | [9] 8.9 µM | [11] 2.96 µM | [12] 0.0828 µM | [15] 8.84 µM | [18] 5.64 µM
